Source: PubChem BioAssay AID1159580 (chemical genetic matrix, 2015)
In all, about 5,500 compounds went through this assay and about 2,000 (36%) were called active. Inconclusive results (about 18%) are left out. Cut-off read from the data, not from the text of the source: active = normalized growth mostly below about 0.91 (no sharp cut-off); inconclusive = no clear call, values can overlap the other calls; inactive = mostly above about 0.92. This is one part of the list.

Assay: chemical genetic growth profiling, strain panel (AID 1159580);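 note: tested at 20 µM; growth read once vehicle control cultures reached saturation at 30 °C; 1 = growth at the plate median or of vehicle wells; lower values mean less growth of the strain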
Conditions: growth OD

Measured: normalized growth

CCOP(=S)(OCC)SCn1c(=O)oc2cc(Cl)ccc21
active: S. cerevisiae deletion strains, locus YLR262C, strain YPT6 (second series), hits give low values 0.8 | S. cerevisiae deletion strains, locus YNL071W, strain lat1, hits give low values 0.91
inactive: S. cerevisiae deletion strains, locus YJR043C, strain POL32, hits give low values 1.01 | S. cerevisiae deletion strains, locus YJR075W, strain HOC1, hits give low values 0.995 | S. cerevisiae deletion strains, locus YKL009W, strain mrt4, hits give low values 0.98 | S. cerevisiae deletion strains, locus YKL068W, hits give low values 1 | S. cerevisiae deletion strains, locus YKL085W, strain MDH1 (second series), hits give low values 0.989 | S. cerevisiae deletion strains, locus YKL085W, strain MDH1, hits give low values 0.989 | S. cerevisiae deletion strains, locus YKL160W, strain elf1, hits give low values 0.968 | S. cerevisiae deletion strains, locus YKL190W, strain CNB1, hits give low values 1.01 | S. cerevisiae deletion strains, locus YKR001C, strain vps1, hits give low values 0.982 | S. cerevisiae deletion strains, locus YKR026C, strain gcn3, hits give low values 0.947 | S. cerevisiae deletion strains, locus YKR091W, strain srl3, hits give low values 0.963 | S. cerevisiae deletion strains, locus YLL001W, strain dnm1, hits give low values 0.967 | S. cerevisiae deletion strains, locus YLL026W, hits give low values 0.954 | S. cerevisiae deletion strains, locus YLL041C, strain sdh2, hits give low values 0.954 | S. cerevisiae deletion strains, locus YLR027C, strain aat2, hits give low values 0.954 | S. cerevisiae deletion strains, locus YLR039C, strain RIC1, hits give low values 0.97 | S. cerevisiae deletion strains, locus YLR058C, strain SHM2, hits give low values 1 | S. cerevisiae deletion strains, locus YLR102C, strain apc9, hits give low values 0.995 | S. cerevisiae deletion strains, locus YLR221C, strain rsa3, hits give low values 0.964 | S. cerevisiae deletion strains, locus YLR258W, strain gsy2, hits give low values 0.93 | S. cerevisiae deletion strains, locus YLR262C, strain YPT6, hits give low values 0.969 | S. cerevisiae deletion strains, locus YLR268W, strain sec22, hits give low values 0.987 | S. cerevisiae deletion strains, locus YLR320W, strain mms22, hits give low values 0.942 | S. cerevisiae deletion strains, locus YLR330W, strain CHS5, hits give low values 0.985 | S. cerevisiae deletion strains, locus YLR342W, strain FKS1 (second series), hits give low values 1.05 | S. cerevisiae deletion strains, locus YLR342W, strain FKS1, hits give low values 0.93 | S. cerevisiae deletion strains, locus YLR357W, strain rsc2, hits give low values 0.949 | S. cerevisiae deletion strains, locus YLR370C, strain arc18, hits give low values 0.962 | S. cerevisiae deletion strains, locus YLR371W, strain rom2, hits give low values 1 | S. cerevisiae deletion strains, locus YLR384C, strain iki3, hits give low values 0.971 | S. cerevisiae deletion strains, locus YLR418C, strain cdc73, hits give low values 0.97 | S. cerevisiae deletion strains, locus YML016C, strain PPZ1, hits give low values 0.996 | S. cerevisiae deletion strains, locus YML032C, strain rad52, hits give low values 0.998 | S. cerevisiae deletion strains, locus YML120C, strain ndi1, hits give low values 0.965 | S. cerevisiae deletion strains, locus YML124C, strain tub3, hits give low values 0.991 | S. cerevisiae deletion strains, locus YMR058W, strain fet3, hits give low values 0.966 | S. cerevisiae deletion strains, locus YMR078C, strain ctf18, hits give low values 0.989 | S. cerevisiae deletion strains, locus YMR125W, strain sto1, hits give low values 0.961 | S. cerevisiae deletion strains, locus YMR129W, hits give low values 0.949 | S. cerevisiae deletion strains, locus YMR205C, strain PFK2, hits give low values 0.895 | S. cerevisiae deletion strains, locus YMR223W, strain ubp8, hits give low values 0.998 | S. cerevisiae deletion strains, locus YMR231W, strain pep5, hits give low values 0.973 | S. cerevisiae deletion strains, locus YMR263W, strain SAP30, hits give low values 1 | S. cerevisiae deletion strains, locus YMR307W, strain GAS1, hits give low values 1.03 | S. cerevisiae deletion strains, locus YNL067W, strain RPL9B, hits give low values 0.993 | S. cerevisiae deletion strains, locus YNL128W, strain TEP1, hits give low values 0.989 | S. cerevisiae deletion strains, locus YNL153C, strain GIM3, hits give low values 0.994 | S. cerevisiae deletion strains, locus YNL209W, strain ssb2, hits give low values 0.983 | S. cerevisiae deletion strains, locus YNL233W, strain BNI4, hits give low values 0.995 | S. cerevisiae deletion strains, locus YNL248C, strain rpa49, hits give low values 0.966 | S. cerevisiae deletion strains, locus YNL250W, strain rad50, hits give low values 0.993 | S. cerevisiae deletion strains, locus YNL271C, strain bni1, hits give low values 0.992 | S. cerevisiae deletion strains, locus YNL298W, strain CLA4, hits give low values 0.997 | S. cerevisiae deletion strains, locus YNL307C, strain MCK1, hits give low values 0.991 | S. cerevisiae deletion strains, locus YNL322C, strain KRE1 (second series), hits give low values 0.958 | S. cerevisiae deletion strains, locus YNL322C, strain KRE1, hits give low values 1 | S. cerevisiae deletion strains, locus YNR049C, strain mso1, hits give low values 0.961 | S. cerevisiae deletion strains, locus YNR052C, strain pop2, hits give low values 0.992 | S. cerevisiae deletion strains, locus YOL006C, strain TOP1, hits give low values 0.981 | S. cerevisiae deletion strains, locus YOL012C, strain htz1 1.68 | S. cerevisiae deletion strains, locus YOL147C, strain pex11, hits give low values 0.996 | S. cerevisiae deletion strains, locus YOR001W, strain rrp6, hits give low values 0.969 | S. cerevisiae deletion strains, locus YOR061W, strain CKA2, hits give low values 0.985 | S. cerevisiae deletion strains, locus YOR069W, strain VPS5, hits give low values 1 | S. cerevisiae deletion strains, locus YOR070C, strain gyp1, hits give low values 0.961 | S. cerevisiae deletion strains, locus YOR080W, strain dia2, hits give low values 0.961 | S. cerevisiae deletion strains, locus YOR083W, strain WHI5, hits give low values 0.961 | S. cerevisiae deletion strains, locus YOR106W, strain vam3, hits give low values 0.963 | S. cerevisiae deletion strains, locus YOR136W, strain idh2, hits give low values 0.999 | S. cerevisiae deletion strains, locus YOR144C, strain elg1, hits give low values 0.982 | S. cerevisiae deletion strains, locus YOR184W, strain ser1, hits give low values 0.978 | S. cerevisiae deletion strains, locus YOR265W, strain rbl2, hits give low values 0.952 | S. cerevisiae deletion strains, locus YOR270C, strain vph1, hits give low values 0.963 | S. cerevisiae deletion strains, locus YOR290C, strain snf2, hits give low values 0.963 | S. cerevisiae deletion strains, locus YOR316C, strain cot1, hits give low values 0.991 | S. cerevisiae deletion strains, locus YPL051W, strain arl3, hits give low values 0.953 | S. cerevisiae deletion strains, locus YPL055C, strain LGE1, hits give low values 0.981 | S. cerevisiae deletion strains, locus YPL078C, strain atp4, hits give low values 0.962 | S. cerevisiae deletion strains, locus YPL106C, strain sse1, hits give low values 0.994 | S. cerevisiae deletion strains, locus YPL240C, strain hsp82, hits give low values 0.948 | S. cerevisiae deletion strains, locus YPL241C, strain CIN2, hits give low values 0.994 | S. cerevisiae deletion strains, locus YPR119W, strain clb2, hits give low values 0.99 | S. cerevisiae deletion strains, locus YPR141C, strain kar3, hits give low values 0.993 | S. cerevisiae deletion strains, locus YPR163C, strain tif3, hits give low values 0.993 | S. cerevisiae deletion strains, locus YPR167C, strain met16, hits give low values 0.984 | S. cerevisiae deletion strains, strain wtn01, hits give low values 0.99 | S. cerevisiae strains, strain wild type, hits give low values 0.993
